These results are taken from PubChem BioAssay (EPA / NIEHS).

Calls of active or inactive are those of the source. The calls were made as follows: active = hit-call score of the fitted dose curve at least 0.9, where 1 is the maximum; inactive = score below 0.9.

Chain of Heat shock factor protein 1 (Homo sapiens) (Q00613 whole entry, looked up): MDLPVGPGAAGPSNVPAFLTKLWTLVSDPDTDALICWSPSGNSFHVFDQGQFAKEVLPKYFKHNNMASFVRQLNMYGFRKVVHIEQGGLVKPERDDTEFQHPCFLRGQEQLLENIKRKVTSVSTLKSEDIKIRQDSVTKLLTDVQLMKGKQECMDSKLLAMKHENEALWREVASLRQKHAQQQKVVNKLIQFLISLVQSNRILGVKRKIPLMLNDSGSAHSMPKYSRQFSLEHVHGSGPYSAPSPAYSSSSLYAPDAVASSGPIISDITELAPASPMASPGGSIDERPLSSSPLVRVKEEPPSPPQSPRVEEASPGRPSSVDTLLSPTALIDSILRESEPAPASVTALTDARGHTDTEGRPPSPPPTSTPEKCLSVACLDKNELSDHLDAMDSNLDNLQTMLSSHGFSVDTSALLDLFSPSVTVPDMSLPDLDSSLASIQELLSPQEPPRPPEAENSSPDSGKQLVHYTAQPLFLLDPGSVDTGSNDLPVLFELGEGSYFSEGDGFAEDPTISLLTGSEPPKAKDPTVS

For the test, the target named is Heat shock factor protein 1 (Homo sapiens) (UniProt Q00613). In words: ATG_HSE_CIS: Attagene CIS-FACTORIAL HepG2 Assay for human Heat Shock Transcription Factor 1 (HSE) (AID 2282953). The following applies: HepG2 HSE cis-reporter, Attagene RNA transcription; actives raise or lower the signal. Here is the method:
ATG_CIS is a cell-based, multiplexed-readout assay that uses HepG2, a human liver cell line, with measurements taken at 24 hours after chemical dosing in a 24-well plate.ATG_HSE_CIS is one of 52 assay component(s) measured or calculated from the ATG_CIS assay. It is designed to make measurements of mRNA induction, a form of inducible reporter, as detected with fluorescence intensity signals by Reverse transcription polymerase chain reaction (RT-PCR) and Capillary electrophoresis technology.Data from the assay component ATG_HSE_CIS was analyzed into 1 assay endpoint. This assay endpoint, ATG_HSE_CIS, was analyzed with bidirectional fitting relative to DMSO as the negative control and baseline of activity. Using a type of inducible reporter, measures of mRNA for gain or loss-of-signal activity can be used to understand the reporter gene at the transcription factor-level as they relate to the gene HSF1. Furthermore, this assay endpoint can be referred to as a primary readout, because this assay has produced multiple assay endpoints where this one serves a reporter gene function. To generalize the intended target to other relatable targets, this assay endpoint is annotated to the dna binding intended target family, where the subfamily is heat shock protein.
Human liver HepG2 cells are transiently transfected with multiple reporter transcription units (MRTUs) in 6-well plates using FuGene 6 reagent (Roche; 3 ml FuGene/1 mg DNA). The MRTU constructs are regulated by a cis-regulating element (promoter). […] A major difference between the CIS and TRANS system is that in CIS activities of endogenous TFs are measured, whereas the TRANS assay evaluates changes in activities of exogenous, chimeric NR-Gal4 proteins. […] At the end of 24 hour incubation, total RNA was isolated using TriZol reagent (Invitrogen). The isolated RNA is then reverse-transcribed using oligo(dT) primer and Mo-MLV reverse transcriptase (Invitrogen) with DNAse I (Ambion) treatment for 30 min. The one-tenth of the produced cDNA was amplified by PCR using Taq DNA polymerase (Invitrogen) and two reporter sequence-specific primers. The PCR products were fluorescently labeled by primer extension with 6-arboxyfluorescein (6-FAM) 5'-labeled reporter sequence-specific primer (2 min at 95 C, 20 s at 68 C and 10 min at 72 C) and these products were digested with 5U of HpaI (New England Biolabs) for 2h at 37 C. The fragments were purified using Qiaquick PCR columns (Qiagen), analyzed on an ABI 3130xL genetic analyzer (Applied Biosystems) with peak positions identified by using a set of X-rhodamine (ROX)-labeled MapMarker1000 molecular weight standards (BioVentures). The raw capillary electrophoresis data was processed using Attagraph software (Attagene).
For the molecule `Cc1cccc(OP(=O)(Oc2cccc(C)c2)Oc2cccc(C)c2)c1`, the call was inactive.

As for `Cc1cc(Cl)ccc1OC(C)C(=O)O` (stereo not given), the molecule was classed as inactive.

As for `C[N+](C)(C)Cc1ccccc1`, the molecule was classed as inactive.

For `ClCCN1CCOCC1`, the result was inactive.

Consider `Cc1c([N+](=O)[O-])c(C)c([N+](=O)[O-])c(C(C)(C)C)c1[N+](=O)[O-]`, for which the molecule was classed as inactive.

As for `C[CH2][Hg][S]c1ccccc1C(=O)O`, the result was inactive.

With `CCC[CH2][Sn]([Cl])([Cl])[CH2]CCC`, the AC50 is 0.818 µM (active).

For the molecule `C=CC(=O)NC(C)(C)CC(C)=O`, the outcome was inactive.

Take `CC(C)=CC1C(C(=O)OCc2cccc(Oc3ccccc3)c2)C1(C)C` (stereo not given): the result was inactive.

Regarding `O=C(CCl)Nc1ccccc1`, the AC50 was 49 µM (active).

On to `Nc1nc(N)nc(Cl)n1`, for which the result was inactive.

`C[As+](C)(C)CC(=O)[O-]`: the result was inactive.

For `CC(C=O)Cc1ccc2c(c1)OCO2` (stereo not given), the outcome was inactive.

`OC(Cc1ccccc1Cl)(Cn1[nH]cnc1=S)C1(Cl)CC1` (stereo not given): the half-maximal activity concentration (AC50) was 140 µM (active).

Turning to `CCOc1cc(C=O)ccc1O`, the call was inactive.

For `OC[C@@H](O)[C@H]1O[C@@H]2O[C@H](C(Cl)(Cl)Cl)O[C@@H]2[C@H]1O`, the call was inactive.

For `[F][Sn]([c]1ccccc1)([c]1ccccc1)[c]1ccccc1`, the AC50 is 0.324 µM (active).

Turning to `CC(C)[C@H](C(=O)OC(C#N)c1cccc(Oc2ccccc2)c1)c1ccc(OC(F)F)cc1` (stereo not given in full), the molecule was called inactive.

On to `CC[N+](CC)(CC)CC`, for which the molecule was called inactive.

Regarding `O=S(=O)(F)C(F)(F)C(F)(F)C(F)(F)C(F)(F)F`, the call was inactive.

On to `COCCl`, for which the outcome was inactive.

In the case of `CCOCn1c(-c2ccc(Cl)cc2)c(C#N)c(Br)c1C(F)(F)F`, the AC50 was 53.2 µM (active).

Consider `C=CC(Cl)CCl` (stereo not given), for which the molecule was called inactive.

As for `O=C1c2ccccc2C(=O)C1C(=O)C(c1ccccc1)c1ccc(Cl)cc1` (stereo not given), the AC50 is 62.8 µM (active).

Regarding `Cc1cccc(N=Nc2ccc(N(C)C)cc2)c1`, the outcome was inactive.

Consider `N#Cc1ccc(Cl)cc1`, for which the outcome was inactive.

As for `O=[N+]([O-])c1c2ccccc2cc2ccccc12`, the molecule was called inactive.

In the case of `O=C(O)c1cc(I)cc(I)c1I`, the molecule was classed as inactive.

As for `CCOC(=O)Cc1ccccc1`, the result was inactive.

`NNCCO`: the molecule was called inactive.

As for `C=C(C)C(=O)OCC(CC)CCCC` (stereo not given), the molecule was called inactive.

In the case of `COc1ccc(N)cc1`, the molecule was classed as inactive.

With `N#Cc1cccnc1`, the result was inactive.

With `O=NN1CCCCCCC1`, the call was inactive.

Turning to `CC(c1ccccc1)(c1ccc(O)cc1)c1ccc(O)cc1`, the AC50 was 17.7 µM (active).

With `C[C@@H]1O[C@@H](O[C@H]2C[C@@H](O)[C@]3(CO)[C@H]4[C@H](O)C[C@]5(C)[C@@H](C6=CC(=O)OC6)CC[C@]5(O)[C@@H]4CC[C@]3(O)C2)[C@H](O)[C@H](O)[C@H]1O`, the AC50 is 0.0716 µM (active).

For `O=S1(=O)OC(c2cc(Br)c(O)c(Br)c2)(c2cc(Br)c(O)c(Br)c2)c2ccccc21`, the molecule was classed as inactive.

With `C1CCC(C2CCCCC2)CC1`, the molecule was called inactive.

On to `Cc1cc(SCc2sc(-c3ccc(C(F)(F)F)c(F)c3)nc2C)ccc1OCC(=O)O`, for which the half-maximal activity concentration (AC50) was 50.9 µM (active).

Turning to `O=NN1CCCCCC1`, the molecule was classed as inactive.
